16 molecules from PubChem BioAssay (EPA / NIEHS) can be followed below.

Inconclusive results are not listed. The source made the active and inactive calls. The calls were made as follows, unless noted: active = hit-call score of the fitted dose curve at least 0.9, where 1 is the maximum; inconclusive = response in the unintended direction; inactive = score below 0.9.

As usually defined, the AC50 is the concentration giving half of the maximal activity seen.

For assay [1], the target named is human RAR-related Orphan Receptor gamma (RORg), RORC (gene 6097) (UniProt P51449). The experiment in a line: ATG_RORg_TRANS: Attagene TRANS-FACTORIAL HepG2 Assay for human RAR-related Orphan Receptor gamma (RORg) (AID 2283011). Summed up: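 Readout: reporter transcript induction (RT-PCR, fluorescent primer extension, capillary electrophoresis) after 24 h compound exposure of transiently transfected HepG2 cells carrying a RORg-Gal4 chimera and GAL4-UAS reporters; DMSO served as baseline, with increasing signal fitted.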
Sequence of human RAR-related Orphan Receptor gamma (RORg), RORC (gene 6097) (P51449 whole entry, looked up, the tested form may be a part): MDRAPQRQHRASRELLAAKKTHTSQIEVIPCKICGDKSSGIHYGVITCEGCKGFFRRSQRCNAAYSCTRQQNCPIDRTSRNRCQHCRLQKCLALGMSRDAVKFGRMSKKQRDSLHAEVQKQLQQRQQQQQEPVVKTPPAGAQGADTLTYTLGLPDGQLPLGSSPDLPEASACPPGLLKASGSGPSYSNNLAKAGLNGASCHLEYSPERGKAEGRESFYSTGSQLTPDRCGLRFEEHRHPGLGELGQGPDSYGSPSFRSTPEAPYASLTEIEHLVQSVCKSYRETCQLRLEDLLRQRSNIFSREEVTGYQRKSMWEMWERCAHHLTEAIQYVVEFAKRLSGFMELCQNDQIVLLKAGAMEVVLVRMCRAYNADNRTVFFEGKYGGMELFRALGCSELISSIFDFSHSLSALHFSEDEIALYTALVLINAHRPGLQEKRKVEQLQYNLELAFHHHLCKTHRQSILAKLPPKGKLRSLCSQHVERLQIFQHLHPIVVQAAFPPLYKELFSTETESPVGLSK

The target in assay [2] is human Thyroid Receptor alpha (THRa1), THRA (gene 7067) (UniProt P10827). The experiment in a line: ATG_THRa1_TRANS: Attagene TRANS-FACTORIAL HepG2 Assay for human Thyroid Receptor alpha (THRa1) (AID 2283014). Summed up: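 HepG2 cells transiently transfected with multiplexed GAL4-UAS reporter units for exogenous chimeric THRa1-Gal4; reporter mRNA measured 24 h after dosing by RT-PCR, 6-FAM labelling, HpaI digestion and capillary electrophoresis. Gain-of-signal fitted versus DMSO baseline.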
Sequence of human Thyroid Receptor alpha (THRa1), THRA (gene 7067) (P10827 whole entry, looked up, the tested form may be a part): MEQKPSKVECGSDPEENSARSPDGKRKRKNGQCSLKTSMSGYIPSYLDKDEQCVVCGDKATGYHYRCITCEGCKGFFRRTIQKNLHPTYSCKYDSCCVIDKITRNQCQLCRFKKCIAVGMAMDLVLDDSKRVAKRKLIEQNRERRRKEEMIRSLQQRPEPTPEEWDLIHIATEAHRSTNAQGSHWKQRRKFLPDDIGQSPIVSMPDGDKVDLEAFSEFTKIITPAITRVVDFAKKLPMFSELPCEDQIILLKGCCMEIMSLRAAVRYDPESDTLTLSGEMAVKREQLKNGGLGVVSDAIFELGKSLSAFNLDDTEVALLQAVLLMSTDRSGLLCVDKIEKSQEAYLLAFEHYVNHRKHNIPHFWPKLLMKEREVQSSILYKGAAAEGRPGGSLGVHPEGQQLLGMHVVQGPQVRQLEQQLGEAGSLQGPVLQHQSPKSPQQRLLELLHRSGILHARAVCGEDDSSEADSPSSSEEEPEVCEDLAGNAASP

For assay [3], the target named is human Retinoid X Receptor beta (RXRb), RXRB (gene 6257) (UniProt P28702). The experiment in a line: ATG_RXRb_TRANS: Attagene TRANS-FACTORIAL HepG2 Assay for human Retinoid X Receptor beta (RXRb) (AID 2283013). The method in brief: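 Multiplexed TRANS reporter assay in HepG2; 24 h dosing; reporter mRNA by RT-PCR/CE fluorescence; gain-of-signal relative to DMSO.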
Sequence of human Retinoid X Receptor beta (RXRb), RXRB (gene 6257) (P28702 whole entry, looked up): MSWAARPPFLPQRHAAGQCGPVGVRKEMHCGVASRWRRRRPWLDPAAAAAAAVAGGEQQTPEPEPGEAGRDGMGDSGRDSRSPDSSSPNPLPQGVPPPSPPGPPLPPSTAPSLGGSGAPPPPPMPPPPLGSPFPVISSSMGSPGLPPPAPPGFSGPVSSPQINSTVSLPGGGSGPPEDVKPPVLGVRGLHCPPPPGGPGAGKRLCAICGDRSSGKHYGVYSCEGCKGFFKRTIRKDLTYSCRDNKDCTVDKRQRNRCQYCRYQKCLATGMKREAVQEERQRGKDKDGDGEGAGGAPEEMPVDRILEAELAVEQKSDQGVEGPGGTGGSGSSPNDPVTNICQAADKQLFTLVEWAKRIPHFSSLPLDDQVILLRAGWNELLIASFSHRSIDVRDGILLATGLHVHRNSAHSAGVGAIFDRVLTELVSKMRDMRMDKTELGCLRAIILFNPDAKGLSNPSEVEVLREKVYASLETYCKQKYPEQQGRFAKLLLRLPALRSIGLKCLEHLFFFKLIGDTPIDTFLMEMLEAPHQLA

Read-out in assay [4]: E-selectin (Homo sapiens) (UniProt P16581)
The experiment in a line: BSK_3C_Eselectin: BioMAP Diversity Plus: 3C Assay for Eselectin Biomarker Activity (AID 2283015; active = hit-call score of the fitted dose curve at least 0.9, where 1 is the maximum; inactive = score below 0.9;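 also: cell surface E-selectin protein quantified by ELISA 24 h after dosing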). The note with it: primary human endothelial cells (HUVEC); actives raise or lower the signal. The method in brief:
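Primary human umbilical vein endothelial cells (3C system) were dosed with chemical and cell-surface E-selectin measured by ELISA 24 h later. Bidirectional curve fitting used DMSO as negative control and baseline.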

Read-out in assay [5]: Interleukin-1 alpha (IL1a), IL1A (gene 3552)
The experiment in a line: BSK_BE3C_IL1a: BioMAP Diversity Plus: BE3C Assay for Interleukin-1 alpha (IL1a) Biomarker Activity (AID 2283016; active = hit-call score of the fitted dose curve at least 0.9, where 1 is the maximum; inactive = score below 0.9). The note with it: primary human bronchial epithelial cells; actives raise or lower the signal. The method in brief:
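Cultures of primary human bronchial epithelial cells receive test chemical. After 24 h, IL-1a is quantified by ELISA, while parallel wells are fixed in TCA and SRB-stained for total protein. Changes in either direction are fitted relative to DMSO.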

Read-out in assay [6]: Monocyte Chemoattractant Protein-1 (MCP1), CCL2 (gene 6347)
The experiment in a line: BSK_3C_MCP1: BioMAP Diversity Plus: 3C Assay for Monocyte Chemoattractant Protein-1 (MCP1) Biomarker Activity (AID 2283017; active = hit-call score of the fitted dose curve at least 0.9, where 1 is the maximum; inactive = score below 0.9). The settings on record: primary human endothelial cells (HUVEC); actives raise or lower the signal. Summed up:
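Primary human umbilical vein endothelial cells (3C system) were exposed to test chemical for 24 h, after which MCP-1 was quantified by ELISA. Activity was fitted bidirectionally against DMSO as negative control and baseline.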

Read-out in assay [7]: Monocyte Chemoattractant Protein-1 (MCP1), CCL2 (gene 6347)
The experiment in a line: BSK_4H_MCP1: BioMAP Diversity Plus: 4H Assay for Monocyte Chemoattractant Protein-1 (MCP1) Biomarker Activity (AID 2283018; active = hit-call score of the fitted dose curve at least 0.9, where 1 is the maximum; inactive = score below 0.9). The note with it: primary human endothelial cells (HUVEC); actives raise or lower the signal. The method in brief:
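Readout: MCP-1 ELISA on compound-treated HUVEC, sampled 24 h post-dosing. Baseline and negative control DMSO; bidirectional fit. Overt toxicity checked alongside by sulforhodamine B protein staining at time of biomarker measurement.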

Read-out in assay [8]: Human Leukocyte Antigen - DR isotype (HLADR), HLA-DRA (gene 3122)
The experiment in a line: BSK_3C_HLADR: BioMAP Diversity Plus: 3C Assay for Human Leukocyte Antigen - DR isotype (HLADR) Biomarker Activity (AID 2283019; active = hit-call score of the fitted dose curve at least 0.9, where 1 is the maximum; inactive = score below 0.9). The note with it: primary human endothelial cells (HUVEC); actives raise or lower the signal. The method in brief:
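Primary human umbilical vein endothelial cells (3C system) were dosed with compound and cell-surface HLA-DR was quantified by ELISA at 24 h. Activity was fitted bidirectionally against DMSO as negative control and baseline.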

Assay [9] concerns the target Retinoic acid receptor RXR-alpha (Homo sapiens) (UniProt P19793). The experiment in a line: ATG_RXRa_TRANS: Attagene TRANS-FACTORIAL HepG2 Assay for human Retinoid X Receptor alpha (RXRa) (AID 2283012). Summed up: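 Cells (HepG2) carried transiently transfected GAL4-responsive reporter units. Following a 24 h chemical incubation, reporter mRNA induction was read via RT-PCR fragment analysis; DMSO served as negative control and baseline.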

Sequence of Retinoic acid receptor RXR-alpha (Homo sapiens) (P19793 whole entry, looked up, the tested form may be a part): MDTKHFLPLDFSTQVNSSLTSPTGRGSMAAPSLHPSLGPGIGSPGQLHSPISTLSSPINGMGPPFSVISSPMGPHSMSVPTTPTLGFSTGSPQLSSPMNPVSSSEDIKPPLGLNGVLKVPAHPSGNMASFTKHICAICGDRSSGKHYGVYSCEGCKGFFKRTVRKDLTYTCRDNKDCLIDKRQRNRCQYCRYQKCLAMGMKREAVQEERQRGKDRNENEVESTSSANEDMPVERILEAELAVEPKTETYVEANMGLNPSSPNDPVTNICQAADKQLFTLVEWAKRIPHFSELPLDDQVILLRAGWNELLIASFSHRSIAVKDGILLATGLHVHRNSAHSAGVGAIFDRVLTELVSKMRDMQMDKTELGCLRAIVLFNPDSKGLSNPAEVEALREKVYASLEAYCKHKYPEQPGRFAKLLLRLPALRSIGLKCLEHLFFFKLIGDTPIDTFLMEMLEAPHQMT
Sequence of E-selectin (Homo sapiens) (P16581 whole entry, looked up): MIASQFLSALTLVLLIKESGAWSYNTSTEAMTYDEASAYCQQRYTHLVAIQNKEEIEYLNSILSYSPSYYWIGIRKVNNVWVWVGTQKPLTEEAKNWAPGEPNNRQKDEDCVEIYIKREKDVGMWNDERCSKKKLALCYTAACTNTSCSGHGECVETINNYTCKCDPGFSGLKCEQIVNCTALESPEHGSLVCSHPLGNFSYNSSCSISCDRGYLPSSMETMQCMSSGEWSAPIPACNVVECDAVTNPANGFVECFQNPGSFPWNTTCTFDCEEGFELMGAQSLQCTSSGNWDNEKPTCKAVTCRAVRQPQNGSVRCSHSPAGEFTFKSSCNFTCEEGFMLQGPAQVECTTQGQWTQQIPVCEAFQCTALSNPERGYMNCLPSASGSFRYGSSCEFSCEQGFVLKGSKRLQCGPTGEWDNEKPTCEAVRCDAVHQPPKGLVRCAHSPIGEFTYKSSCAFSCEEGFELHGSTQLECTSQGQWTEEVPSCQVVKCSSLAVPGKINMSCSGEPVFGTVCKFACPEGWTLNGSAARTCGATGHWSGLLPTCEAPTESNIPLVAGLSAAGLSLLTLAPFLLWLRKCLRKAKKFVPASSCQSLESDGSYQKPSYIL

Turning to `O=C1C(c2[nH]c3ccc(S(=O)(=O)O)cc3c2O)=Nc2ccc(S(=O)(=O)O)cc21`, the call in assay [1] and in [2] was inactive.
`c1ccc2c(c1)c1cccc3ccc4cccc2c4c31`: the outcome in assay [1], in assay [4], in assay [5], in assay [6] and in assay [7] was inactive. The AC50 in assay [3] is 10.2 µM (active); in assay [8] it was 0.206 µM (active).
Turning to `CCC(C)(O)CCC=C(C)C` (stereo not given), in [9], the outcome was inactive.
Same read-out and setting: next, `C[C@]12CC[C@H]3[C@@H](CCC4=CC(=O)CC[C@@]43C)[C@@H]1CC[C@@H]2C(=O)CO`: “inactive”.
Regarding `COc1ccc(Nc2ccccc2)c(C)c1`, in [9], the result was inactive. In assay [3], the AC50 was 33.1 µM (active).
On to `CC1(C)CCC(C)(C)c2cc(C(=O)Nc3ccc(C(=O)O)cc3)ccc21`, for which the outcome in assay [9] and in [3] was inactive.
As to `CC(C)(C#N)c1cc(Cn2cncn2)cc(C(C)(C)C#N)c1`, the result in assay [9] and in assay [3] was inactive.
With `Cc1c(Cl)c(=O)oc2cc(O)ccc12`, the result in assay [9] and in [3] was inactive.
As to `C[Si](O[Si](C)(C)C)O[Si](C)(C)C`, in assay [9], the call was inactive. In assay [3], the AC50 is 61.7 µM (active).
`O=S(=O)(O)c1cccc2c(S(=O)(=O)O)cccc12`: the outcome in assay [9] and in [3] was inactive.
As to `CCC(=O)/C=C/C1C(C)=CCCC1(C)C` (stereo not given), the molecule was classed as inactive in assay [9]. The AC50 in assay [3] was 34.7 µM (active).
The matching figures for `Cc1ncc([N+](=O)[O-])n1C`: “inactive” and 100 µM (active).
Take `CN(C)c1ccc(O)c2c1C[C@H]1C[C@H]3[C@H](N(C)C)C(=O)C(C(N)=O)=C(O)[C@@]3(O)C(=O)C1=C2O`: the molecule was classed as inactive in assay [9] and in [3].
As for `C=CC(C)(C)O`, the call in [9] and in assay [3] was inactive.
On to `CCCCCCCCCCCCOCCO`, for which the result in assay [9] was inactive. Also, in assay [3], the AC50 was 33.4 µM (active).
On to `CCCCN`, for which the result in assay [9] and in assay [3] was inactive.
